Experiment [1] is described as follows: qHTS Assay for Lipid Storage Modulators (AID 1519; calls by dose curve; note: potency is the fitted concentration of half-maximal effect; for activity change, negative = inhibition: % is set by controls: 0 for no effect and ±100 for the full control effect). As to conditions: Drosophila S3 cells, BODIPY lipid droplet/cell ratio, laser cytometry, cells loaded with oleic acid; for activity change, negative = inhibition: at 57.5 µM (top of the series). The method, boiled down: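 Cells seeded at 5,000 per well were treated with compounds over a concentration series and loaded with oleic acid (400 uM, as added). Lipid droplet fluorescence (488 nm excitation, 500-530 nm channel) was read by laser-scanning cytometry and normalized to 20 uM Triacsin C.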

Experiment [2] in a line: qHTS profiling for inhibitors of Plasmodium falciparum proliferation (AID 504749).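 For activity, negative = inhibition: 0% = DMSO vehicle and full inhibition = artemisinin control.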 For all read-outs here: nearly all actives have a fitted effect of over 60% in size. Note: potency is the fitted concentration of half-maximal effect. As to conditions: P. falciparum in erythrocytes, SYBR Green DNA, 72 h; for activity, negative = inhibition: at 28.7 µM (top of the series). The method, boiled down: (§1)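 Readout was DNA-dye fluorescence from lysed cultures, ex 485/em 535 nm. Parasitized red cells had grown 72 h with compound; data scaled between 0.29 uM artemisinin and DMSO wells and corrected using vehicle-only plates.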
On the technique in general: qHTS replaces the single test concentration by a dilution series.

The target of experiment [3] is ATP-dependent 6-phosphofructokinase (Trypanosoma brucei brucei) (UniProt O15648). In words: qHTS Assay to Find Inhibitors of T. brucei phosphofructokinase: hit validation (AID 492961). Note: % is set by controls: 0 for no effect and ±100 for the full control effect. As to conditions: T. brucei PFK, ADP-Glo luminescence; series mostly up to 24.3 µM. Put shortly:
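Luminescence from ADP-Glo reports ADP generated as T. brucei PFK (1.25 nM) phosphorylates 0.5 mM fructose-6-phosphate using 0.1 mM ATP. Reactions ran 45 min at room temperature, pH 8.0.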

The target in experiment [4] is Ubiquitin carboxyl-terminal hydrolase 1 (Homo sapiens) (UniProt O94782). In words: Inhibitors of USP1/UAF1: Pilot qHTS (AID 504865).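 Note: rhodamine fluorescence freed from ubiquitin-rhodamine substrate followed over time; top concentration of the series differs between compounds; % is set by controls: 0 for no effect and ±100 for the full control effect; nearly all actives have a fitted effect of over 35% in size.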 As to conditions: purified USP1/UAF1, Ub-rhodamine cleavage fluorescence; series mostly up to 114 µM. Put shortly: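 In 50mM HEPES pH 7.8 containing 0.5mM EDTA, 1mM TCEP, 0.1 mg/ml BSA and 0.01% Tween-20, 1nM USP1/UAF1 is exposed to compound for 15 min, then Ub-Rho (150nM final) is added and fluorescence is read over time.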

Experiment [5] has as its target Luciferin 4-monooxygenase (Photinus pyralis) (UniProt P08659). In words: Biochemical firefly luciferase enzyme assay for NPC (AID 624030).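 Note: purified P. pyralis luciferase at 10 nM with luciferin and ATP substrate; 0% = DMSO and -100% = full luciferase inhibition by PTC124 control; nearly all actives have a fitted effect of over 70% in size.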 The following applies: purified P. pyralis luciferase, luminescence, 5 min; series mostly up to 24.9 µM. The method, boiled down: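 Purified P. pyralis luciferase at 10 nM in 50 mM Tris Acetate (final), luminescence read within 5 minutes of enzyme addition to compounds. Activity normalised to PTC124 versus DMSO; concentration-response curves classed by r2, magnitude and activity.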

Experiment [6] concerns 3D7. In words: qHTS profiling for inhibitors of Plasmodium falciparum proliferation (AID 504749).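 For activity, negative = inhibition: 0% = DMSO vehicle and full inhibition = artemisinin control.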 Note: nearly all actives have a fitted effect of over 60% in size. Note: potency is the fitted concentration of half-maximal effect. As to conditions: P. falciparum in erythrocytes, SYBR Green DNA, 72 h; series mostly up to 12.8 µM. The method, boiled down: as §1
Experiment [7] deals with C2A. The description is as above. As to conditions: P. falciparum in erythrocytes, SYBR Green DNA, 72 h; series mostly up to 12.8 µM. The method, boiled down: as §1
Experiment [8] relates to CP201. The description is as above. The following applies: P. falciparum in erythrocytes, SYBR Green DNA, 72 h; series mostly up to 12.8 µM. Put shortly:
as §1

The test system of experiment [9] is CP211. The description is as above. The following applies: P. falciparum in erythrocytes, SYBR Green DNA, 72 h; series mostly up to 12.8 µM. Put shortly:
as §1

The subject of experiment [10] is CP237. The description is as above. The following applies: P. falciparum in erythrocytes, SYBR Green DNA, 72 h; series mostly up to 12.8 µM. Put shortly:
as §1

The subject of experiment [11] is CP252. The experiment is described as above. As to conditions: P. falciparum in erythrocytes, SYBR Green DNA, 72 h; series mostly up to 12.8 µM. Put shortly: as §1
Experiment [12] relates to CP262. The experiment is described as above. As to conditions: P. falciparum in erythrocytes, SYBR Green DNA, 72 h; series mostly up to 12.8 µM. Put shortly: as §1
In experiment [13] the test system is CP268. Described as above. As to conditions: P. falciparum in erythrocytes, SYBR Green DNA, 72 h; series mostly up to 12.8 µM. Put shortly: as §1
Experiment [14] concerns CP305. Described as above. As to conditions: P. falciparum in erythrocytes, SYBR Green DNA, 72 h; series mostly up to 12.8 µM. Put shortly:
as §1

In experiment [15] the test system is CP315. Described as above. As to conditions: P. falciparum in erythrocytes, SYBR Green DNA, 72 h; series mostly up to 12.8 µM. The method, boiled down:
as §1

Experiment [16] deals with CP329. The experiment is described as above. The following applies: P. falciparum in erythrocytes, SYBR Green DNA, 72 h; series mostly up to 12.8 µM. The method, boiled down: as §1
Experiment [17] concerns HB3. The description is as above. The following applies: P. falciparum in erythrocytes, SYBR Green DNA, 72 h; series mostly up to 12.8 µM. Put shortly:
as §1

The test system of experiment [18] is JCK. Described as above. As to conditions: P. falciparum in erythrocytes, SYBR Green DNA, 72 h; series mostly up to 12.8 µM. Put shortly:
as §1

Experiment [19] deals with PAD. Described as above. The following applies: P. falciparum in erythrocytes, SYBR Green DNA, 72 h; series mostly up to 12.8 µM. Put shortly: as §1
The subject of experiment [20] is PC49. The experiment is described as above. As to conditions: P. falciparum in erythrocytes, SYBR Green DNA, 72 h; series mostly up to 12.8 µM. Put shortly: as §1
The mark [21] stands for this setting: measured here: cell count channel max response.
Where [22] appears, read: measured here: lipid channel max response.

This note sets out measurements from PubChem BioAssay (NCATS).

Records with an inconclusive call do not appear. The source made the active and inactive calls. Unless noted, calls come from the whole dose curve; as a rule, active = well fitted curve in the direction sought with a large enough effect; inconclusive = small, poorly fitted or top-dose-only effect, or another doubt; inactive = no such curve, though single readings can be large; an effect the other way counts as inactive or inconclusive.

Sequence of Luciferin 4-monooxygenase (Photinus pyralis) (P08659 whole entry, looked up): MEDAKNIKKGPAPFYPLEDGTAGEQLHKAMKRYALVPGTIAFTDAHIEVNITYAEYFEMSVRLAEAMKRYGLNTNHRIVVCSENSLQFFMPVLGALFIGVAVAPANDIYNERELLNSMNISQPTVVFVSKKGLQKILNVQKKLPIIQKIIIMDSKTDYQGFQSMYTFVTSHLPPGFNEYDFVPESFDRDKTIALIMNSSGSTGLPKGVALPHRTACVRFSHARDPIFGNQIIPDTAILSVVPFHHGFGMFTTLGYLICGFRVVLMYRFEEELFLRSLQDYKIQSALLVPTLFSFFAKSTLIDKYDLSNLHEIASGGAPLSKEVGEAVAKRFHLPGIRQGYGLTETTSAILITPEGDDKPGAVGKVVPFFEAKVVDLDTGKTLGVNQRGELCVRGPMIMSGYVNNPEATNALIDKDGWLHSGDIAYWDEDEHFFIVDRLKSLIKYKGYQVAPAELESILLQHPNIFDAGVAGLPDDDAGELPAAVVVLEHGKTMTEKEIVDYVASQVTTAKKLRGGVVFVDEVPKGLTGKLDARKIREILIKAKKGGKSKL
Sequence of ATP-dependent 6-phosphofructokinase (Trypanosoma brucei brucei) (O15648 whole entry, looked up): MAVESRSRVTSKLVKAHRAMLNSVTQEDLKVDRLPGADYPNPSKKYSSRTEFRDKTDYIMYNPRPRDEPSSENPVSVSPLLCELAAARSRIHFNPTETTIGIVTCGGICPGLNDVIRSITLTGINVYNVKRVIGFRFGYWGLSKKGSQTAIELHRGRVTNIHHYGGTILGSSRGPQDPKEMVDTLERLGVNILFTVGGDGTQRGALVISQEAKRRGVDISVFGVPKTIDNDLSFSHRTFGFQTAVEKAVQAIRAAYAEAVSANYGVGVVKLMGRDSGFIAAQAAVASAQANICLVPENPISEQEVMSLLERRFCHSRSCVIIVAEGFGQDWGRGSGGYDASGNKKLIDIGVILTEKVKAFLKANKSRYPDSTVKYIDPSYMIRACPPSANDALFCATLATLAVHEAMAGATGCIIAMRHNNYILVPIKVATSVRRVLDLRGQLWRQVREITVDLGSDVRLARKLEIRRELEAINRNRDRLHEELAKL
Sequence of Ubiquitin carboxyl-terminal hydrolase 1 (Homo sapiens) (O94782 whole entry, looked up): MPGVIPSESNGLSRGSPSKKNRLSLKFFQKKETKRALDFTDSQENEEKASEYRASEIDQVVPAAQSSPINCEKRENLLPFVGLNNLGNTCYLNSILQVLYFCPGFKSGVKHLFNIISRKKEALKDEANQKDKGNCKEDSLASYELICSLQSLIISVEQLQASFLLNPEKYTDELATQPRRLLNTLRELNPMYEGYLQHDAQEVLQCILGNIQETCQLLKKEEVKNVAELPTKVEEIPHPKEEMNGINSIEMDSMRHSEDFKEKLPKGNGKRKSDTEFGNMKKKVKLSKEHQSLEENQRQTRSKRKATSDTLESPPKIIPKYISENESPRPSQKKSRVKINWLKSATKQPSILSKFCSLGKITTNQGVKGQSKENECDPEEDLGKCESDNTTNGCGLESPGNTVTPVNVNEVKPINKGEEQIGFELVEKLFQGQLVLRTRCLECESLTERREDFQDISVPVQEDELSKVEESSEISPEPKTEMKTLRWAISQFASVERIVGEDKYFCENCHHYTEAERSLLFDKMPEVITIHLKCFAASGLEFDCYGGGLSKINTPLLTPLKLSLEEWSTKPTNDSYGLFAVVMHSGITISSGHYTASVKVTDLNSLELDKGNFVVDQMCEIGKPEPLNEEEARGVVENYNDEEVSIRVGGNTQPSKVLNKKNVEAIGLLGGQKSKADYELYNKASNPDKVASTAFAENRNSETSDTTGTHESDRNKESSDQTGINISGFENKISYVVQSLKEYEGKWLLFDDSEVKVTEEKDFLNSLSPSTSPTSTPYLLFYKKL

Take `CC[C@H](C(=O)[C@H](C)[C@H](O)[C@H](C)CCc1ccc(C)c(O)c1C(=O)O)[C@H]1O[C@](CC)([C@@H]2CC[C@@](O)(CC)[C@H](C)O2)C[C@H]1C`: the Potency in [1] was 14.1 µM (active).
With `COc1cc(N[C@@H](C)CCCN)c2ncccc2c1`, the Potency in [2] (parasite line A) is 1.58 µM (active); in experiment [2] (parasite line B), 2.82 µM (active).
With `C=Cc1c(C)c2cc3nc(cc4[nH]c(cc5nc(cc1[nH]2)C(C)=C5CCC(=O)O)c(CCC(=O)OC)c4C)[C@@]1(C)C3=CC=C(C(=O)OC)[C@H]1C(=O)OC` (tested in a mixture with another compound), the Potency in [2] (parasite line A) is 10 µM (active); in experiment [2] (parasite line B), 5.62 µM (active).
In the case of `CC(C)C1CCC(C(=O)NC(Cc2ccccc2)C(=O)O)CC1` (configuration not stated), in experiment [1], the activity change, negative = inhibition is 5.23% (inactive). Also, the max response in experiment [1] (setting [21]) came out at 2.86%; in experiment [1] (setting [22]) it was 10.2%. Also, the compound was classed as inactive in experiment [3]. Besides, the Potency entry in experiment [4], in experiment [5], in experiment [6], in [7], in experiment [8] and in experiment [9] was “inactive” in each case. The Potency entry in [10], in experiment [11], in experiment [12], in experiment [13], in [14] and in experiment [15] was “inactive” throughout. Besides, the Potency entry in experiment [16], in experiment [17], in experiment [18], in [19] and in experiment [20] was “inactive” each time. Further, the activity, negative = inhibition in experiment [2] (parasite line A) is -12% (inactive); in experiment [2] (parasite line B), 8.36% (inactive).
As for `CC1(C)SC2C(N3C(=O)C(c4ccccc4)NC3(C)C)C(=O)N2C1C(=O)O` (configuration not stated), the activity change, negative = inhibition in experiment [1] was 8.56% (inactive). Moreover, the max response in experiment [1] (setting [21]) was found to be 12.6%; in [1] (setting [22]) it was 31%. The compound was classed as inactive in [3]. In addition, the Potency result in experiment [5], in experiment [6], in [7], in experiment [8], in experiment [9] and in experiment [10] was “inactive” throughout. In addition, the Potency entry in experiment [11], in [12], in [13], in experiment [14], in experiment [15] and in experiment [16] was “inactive” each time. For the same compound, the Potency result in experiment [17], in experiment [18], in experiment [19] and in experiment [20] was “inactive” each time. The activity, negative = inhibition in experiment [2] (parasite line A) is -1.6% (inactive); in experiment [2] (parasite line B), 9.57% (inactive).
For `COc1c(O)cc(O)cc1O`, the activity change, negative = inhibition in [1] was -1.6% (inactive). Besides, the max response in experiment [1] (setting [21]) is 3.65%; in [1] (setting [22]), 4.87%. Further, the Potency result in [4] is “inactive”.
With `NC(C(=O)O)[C@@H]1CC(Cl)=NO1` (some centres not stated), the activity change, negative = inhibition in experiment [1] was 6.89% (inactive). The max response in [1] (setting [21]) was 16.9%; in experiment [1] (setting [22]), 29%. Further, the compound was called inactive in [3]. The Potency entry in experiment [4] and in experiment [5] was “inactive” in each case. The Potency in [2] (parasite line A) is 1.26 µM (active); in experiment [2] (parasite line B) it was 2.82 µM (active); in [6], 1 µM (active); in experiment [7] it was 1.12 µM (active); in experiment [8], 3.01 µM (active); in experiment [9], 2.69 µM (active). In addition, the Potency in experiment [10] is 1.26 µM (active); in [11], 2.82 µM (active); in experiment [12], 4.26 µM (active); in experiment [13], 1.51 µM (active); in experiment [14], 1.51 µM (active); in experiment [15] it was 3.38 µM (active). The Potency in experiment [16] is 3.01 µM (active); in experiment [17], 1.78 µM (active); in experiment [18], 5.62 µM (active); in [19] it was 0.708 µM (active).
With `COC1C=CO[C@@]2(C)Oc3c(C)c(O)c4c(O)c(c5c(nc6cc(C)ccn65)c4c3C2=O)NC(=O)/C(C)=C\C=CC(C)C(O)[C@@H](C)C(O)C(C)[C@@H](OC(C)=O)C1C` (some centres not stated), the activity change, negative = inhibition in [1] is -13.7% (inactive). Also, the max response in [1] (setting [21]) was -0.865%; in experiment [1] (setting [22]), -14.4%. The call in experiment [3] was inactive. In experiment [5], the Potency result was “inactive”. In addition, the Potency in experiment [2] (parasite line A) was 14.1 µM (active); in experiment [2] (parasite line B), 10 µM (active); in [6], 12.6 µM (active); in experiment [7], 10 µM (active); in experiment [9] it was 15.1 µM (active); in experiment [10], 8.91 µM (active). In addition, the Potency in [11] was 10 µM (active); in [13], 12 µM (active); in experiment [15], 7.57 µM (active); in [17] it was 11.2 µM (active); in experiment [19], 3.16 µM (active).
